Assay outcomes as filed in PubChem BioAssay.
MCL1 BIM primary – disrupts human MCL1 binding to BIM-BH3 peptide; Q07820; GST-MCL1 / FITC-Bim-BH3 fluorescence polarization; inhibition, % at 10.9 µM; 320,000 compounds, 0.68% hits; AID 2057;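 active means inhibition above the mean inhibition of all tested compounds plus 3 SD, set per campaign, cut at about 40% in these data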;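 further: 0% = DMSO wells and 100% = unlabeled Bim-BH3 peptide control; higher means more loss of mP so more displacement of Bim peptide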
LANA-H2B inh – blocks KSHV LANA binding to histone H2A/H2B; 320,000 compounds, 0.6% hits; Q9QR71; cell-free LANA-H2A/H2B peptide, fluorescence polarization; AID 2629; inhibition, % (concentration not given with the values); in the data active means inhibition mostly above about 10%, no sharp cut-off; inactive means mostly below about 6.7%
Bcl-xL primary – inhibitors of human Bcl-xL. Q07817. GST-Bcl-xL / FITC-Bim BH3 peptide fluorescence polarization. inhibition, % at 10.9 µM. 320,000 compounds, 0.7% hits. AID 2129;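 active means inhibition above the mean of all tested compounds plus 3 SD, cutoff set per campaign, cut at about 30% in these data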;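 further: 0% = DMSO wells and 100% = unlabeled Bim-BH3 peptide competitor; inhibitors lower millipolarization by displacing the labeled peptide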
Yeast superoxide – yeast age-related superoxide inhibition as caloric restriction mimetic. S. cerevisiae aged cells, superoxide DHE fluorescence; stronger effect = lower value. superoxide response (% of plate mean), % at 10 µM. 330,000 compounds, 0.18% hits. AID 2690;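 active means superoxide response under a set limit, about three screen SD below normal, cut at about 65% in these data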;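 further: yeast aged for seven days with compound at 30 °C before DHE staining; 100% = average MFI of all compound-treated wells on the plate with controls excluded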
MEX-5 binding – C. elegans MEX-5 TCR-2 RNA binding activity; Q9XUB2; activity score (negative = inhibition of binding), % at 10 µM; 300,000 compounds, 0.38% hits; MEX-5/FITC-TCR2 RNA binding, fluorescence polarization; stronger effect = lower value; AID 1832;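 active means inhibition past about -25% in most replicates, and total fluorescence under double the plate's negative control median, limit read from the data; inconclusive means replicates evenly split on the limit, or fluorescence at least double controls; inactive means too little inhibition in most replicates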;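 further: 0% = DMSO and -100% = 5 µM competing unlabeled TCR2 RNA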
Target sequence (Q9XUB2 whole entry, looked up): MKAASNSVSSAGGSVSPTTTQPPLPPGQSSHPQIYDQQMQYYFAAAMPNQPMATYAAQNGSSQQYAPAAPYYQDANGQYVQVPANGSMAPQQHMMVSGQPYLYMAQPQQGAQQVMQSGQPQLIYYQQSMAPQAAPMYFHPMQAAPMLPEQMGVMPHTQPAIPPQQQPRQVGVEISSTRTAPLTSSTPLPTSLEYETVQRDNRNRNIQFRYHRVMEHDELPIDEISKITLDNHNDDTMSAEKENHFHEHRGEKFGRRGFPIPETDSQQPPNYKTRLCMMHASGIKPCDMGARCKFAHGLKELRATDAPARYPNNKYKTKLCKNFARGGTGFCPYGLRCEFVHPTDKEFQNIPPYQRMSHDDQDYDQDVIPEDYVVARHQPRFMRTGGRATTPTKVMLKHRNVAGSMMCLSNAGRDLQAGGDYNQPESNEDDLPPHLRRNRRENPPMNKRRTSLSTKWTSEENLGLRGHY
GLD-1 RNA inh – GLD-1-TGE RNA interaction inhibition (C. elegans); inhibition, % at 5.96 µM; Q17339; purified GLD-1 + fluorescein TGE RNA, fluorescence polarization; 320,000 compounds, 0.44% hits; AID 2280;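 active means percent inhibition above a per-plate cutoff, the plate mean of test compounds plus 3 SD, cut at about 30% in these data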;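 further: 0% = DMSO wells with GLD-1 and probe and 100% = wells lacking GLD-1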
The depositor's hits bear a star; ? = inconclusive; . = no result given; + = active, no number. Rows were chosen to be rich in hits. Some 1.9% of all compounds tested hit in one or more screens of this group.

SMILES | MCL1 BIM primary | LANA-H2B inh | Bcl-xL primary | Yeast superoxide | MEX-5 binding | GLD-1 RNA inh
O=C(CSc1nnnn1-c1cccc2ccccc12)Nc1ccc(N2CCOCC2)c(Cl)c1 | -6 | 15* | 0 | 88 | 0 | -1
CCCCCn1nc(C(=O)OCc2nc(N)nc(Nc3ccccc3)n2)c2ccccc2c1=O | . | 1 | . | 86 | . | -2
CC1=C/C(=C(\c2ccc(O)c(C)c2)c2ccccc2S(=O)(=O)O)C=CC1=O | 26 | -3 | 21 | 113 | -5 | 17
CCOc1ccccc1CN1CCCC(C(=O)Nc2cccc(-n3cccn3)c2)C1 (stereo unspecified) | 3 | 6 | 1 | 98 | -2 | 1
CCN(C(=O)COC(=O)CCC(=O)c1cccs1)c1ccccc1 | . | -3 | . | 91 | . | 4
NS(=O)(=O)c1ccc(NC(=O)COC(=O)c2cn(-c3ccccc3)nc2-c2ccc(F)cc2)cc1 | -5 | -2 | 2 | 91 | -30* | 9
Cc1ccc(C(=O)N2C(=O)c3cccc(N)c3C2=O)o1 | 9 | 20* | 13 | 94 | -1 | 12
CCOc1ccc(CCNC(=O)COC(=O)COc2ccc(C#N)cc2)cc1OCC | -3 | 6 | -1 | 142 | . | 6
CCCCCCc1cc2cc(-c3nnc(-c4ccccc4OC)o3)c(=O)oc2cc1O | -104 | 10* | -58 | 94 | -3 | -84
Cc1ccc2nc3c(cc(C(=O)NCC4CCCO4)c(=N)n3CCCOC(C)C)c(=O)n2c1 (stereo unspecified) | 1 | 18* | 6 | 83 | . | 7
CC(C)n1c(O)c(/C=C2\C=NN=C2c2ccccc2)sc1=S | 6 | 12* | 2 | 97 | 2 | 3
Cn1ccnc1Sc1nc2ccccc2nc1NS(=O)(=O)c1ccccc1 | 39 | 1 | 34* | 111 | -11 | 39*
Cc1nc(N=Nc2ccc(O)cc2)n[nH]1 | 1 | 2 | 1 | 88 | -29* | -4
CCOC(=O)C1(Cc2ccccc2)CCN(Cc2cccn2-c2nccs2)CC1 | 3 | 14* | 1 | 93 | -1 | 2
COc1cc(C(c2c(C(=O)O)[nH]c3ccccc23)c2c(C(=O)O)[nH]c3ccccc23)ccc1OCc1ccccc1 | 68* | 4 | 3 | 153 | ? | 0
Cc1ccc(NC(=O)CSc2nc3nn(-c4ccccc4)c(=O)c-3c3n2CCCCC3)cc1F | . | 7 | . | 83 | . | 6
CCOc1ccc(S(=O)(=O)N2CCC(C(=O)Nc3cc(S(C)(=O)=O)ccc3Cl)CC2)cc1 | 2 | 3 | -1 | 91 | . | -6
CN(C)CCCn1c(=O)n(CCc2ccccc2)c(=O)c2c3c(sc21)CCCCC3 | 38 | -1 | 56* | 96 | 0 | 21
CCN(CC)CCn1c2c(c(SCC(=O)Nc3ccc(F)c(F)c3)nc1=O)CCC2 | -4 | 2 | -1 | 96 | 0 | 1
Cc1cc(C(=O)NCC(=O)Nc2c(C)cccc2C)c(C)o1 | -1 | 167* | 6 | 98 | -1 | 4
Cc1ccc(NC(=O)CN(C)C(=O)CSc2ccccc2F)cc1 | . | 4 | . | 124 | . | -7
O=C(CN1CCN(Cc2ccccc2)CC1)N/N=C\C=C/c1ccco1 | 22 | 12* | 9 | 117 | 1 | 10
O=C(O)c1c(Cl)cccc1Cl | -5 | + | 0 | 119 | . | -4
Cc1c(N(C)C)c(=O)n(-c2ccccc2)n1C | 10 | 42* | 7 | 112 | . | 3
CCCOc1ccc(C(=O)Nc2ccc(S(=O)(=O)Nc3cc(C)nc(C)n3)cc2)cc1 | 3 | 4 | 2 | 62* | -1 | 9
CC(C)[C@H](NC(=O)c1ccc(Cl)cc1)C(=O)OCC(=O)N1CCN(c2ccccc2)CC1 | . | 3 | . | 96 | . | -1
COc1cccc(OC)c1NC(=O)Cn1nc(-c2ccc3c(c2)OCCO3)ccc1=O | 4 | -1 | 8 | 91 | 1 | 4
CSCCC(C(=O)N(C)CC(=O)Nc1cccc(F)c1)N1C(=O)c2ccccc2C1=O (stereo unspecified) | -3 | 1 | 2 | 90 | . | 1
